Experimental data taken from PubChem BioAssay (NCATS).
Where “and” joins values, the source holds several entries; their conditions need not be identical. Equal values may be shown once. Inconclusive results are not listed. A structure can be active in one record and inactive in another. Calls of active or inactive are those of the source. Unless noted, calls follow the shape of the dose curve; as a rule, active = well fitted curve in the direction sought with a large enough effect; inconclusive = small, poorly fitted or top-dose-only effect, or another doubt; inactive = no such curve, though single readings can be large; an effect the other way counts as inactive or inconclusive.

Columns and labels:
[1] = Cell Viability - Jurkat (AID 426;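 active = dose-dependent loss of cell ATP signal giving a full or clear fitted curve, ranked by lower potency value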;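 also: potency is read from the fitted curve at half-maximal effect; cells exposed to compound for 40 hours at 37 °C before ATP read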); settings: qHTS
Procedure, shortened: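 Cells of the human T-cell leukemia line Jurkat (E6-1) are seeded at 5000 per well, treated with compound across a concentration range for 40 hours at 37 °C, then lysed with CellTiter-Glo; luminescence reports ATP.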

[2] = Cellular Toxicity (caspase-3) BJ (AID 658); settings: BJ fibroblasts, luminescence; Potency: caspase-3 activation; series mostly up to 91.7 µM;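 also: 0% = DMSO basal and 100% = 10 µM staurosporine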
Procedure, shortened: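 qHTS, BJ fibroblasts, 1000 cells/well; 5 hr preincubation, 16 hr compound, 37 °C; Caspase-Glo 3/7 reagent, 1 hr RT; luminescence. DMSO = 0%, 10 uM staurosporine = 100%. Hill-equation AC50.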

[3] = Cellular Toxicity (caspase-3) Hek293 (AID 664); settings: HEK293 caspase-3 activation, DMSO = 0%, 100 µM tamoxifen = 100%; at 92.2 µM (top of the series);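 also: cells exposed to compound for 16 h at 37 °C before readout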
Procedure, shortened: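 qHTS, HEK293 (human embryonic kidney), 16 h cpd exposure in complete medium. Caspase-3/7 activation = luminescence increase; normalized to DMSO/100 uM tamoxifen; Hill-fit AC50.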

[4] = Cell Viability - LYMP2-003 (AID 965); settings: LYMP2-003 lymphoblastoid cell viability; series mostly up to 92.2 µM;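 also: cells exposed to compounds for 24 h before reading; nearly all actives have a fitted effect of over 50% in size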; also: potency is read from the fitted curve at half-maximal effect
Procedure, shortened: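 Human lymphoblastoid LYMP2-003 cells, 2500/well, exposed to compounds for 24 h at 37 C in complete medium. Viability read as intracellular ATP by CellTiter-Glo luminescence; AC50 from Hill-equation fits of qHTS concentration-response data.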

[5] = target: Estrogen receptor (Homo sapiens) (UniProt P03372); assay: qHTS assay for small molecule antagonists of estrogen receptor alpha signaling (AID 588513; active = well fitted curve in the direction sought with a large enough effect in the signal ratio, with a control signal flat, not every such curve was filed as active; the % refers to the signal ratio; also: % is scaled to controls: 0 for no effect and ±100 for the full control effect); settings: ER-alpha-UAS-bla HEK293, beta-lactamase ratio, antagonist mode; series mostly up to 76.9 µM
Procedure, shortened: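 ER-alpha-UAS-bla GripTite HEK 293 cells in 2% charcoal/dextran-treated FBS medium; compounds titrated (1:2, duplicate), then stimulated with 0.5 nM 17-beta-estradiol for 18 h at 37C. CCF4 beta-lactamase fluorescence; Hill-fit IC50 and efficacy.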

[6] = target: Peroxisome proliferator-activated receptor gamma (Homo sapiens) (UniProt P37231); assay: qHTS assay for small molecule agonists of peroxisome proliferator-activated receptor gamma signaling (AID 588536; active = well fitted curve in the direction sought with a large enough effect in the signal ratio, with a control signal flat, not every such curve was filed as active; the % refers to the signal ratio;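 also: 0% = DMSO basal wells and 100% = rosiglitazone at 2 µM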); settings: HEK293 PPARg-UAS-bla, beta-lactamase ratio, 16 h, percent of rosiglitazone response, DMSO as zero; series mostly up to 76.7 µM
Procedure, shortened: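 Compound treatment: 16 h, 37 C, HEK293 GeneBLAzer cells. Detection: CCF4, 2 h RT. Values: Hill-fit EC50, efficacy as % of 2 uM rosiglitazone.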

[7] = qHTS assay for small molecule agonists of the antioxidant response element (ARE) signaling pathway (AID 651741; active = well fitted activation curve with a large enough effect in the signal ratio; the % refers to the signal ratio; also: potency is read from the fitted curve at half-maximal effect; as to activation: % of control where 0% means no effect); settings: HepG2 ARE-bla reporter, beta-lactamase FRET ratio, 16 h; series mostly up to 96 µM
Procedure, shortened: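 Stably integrated ARE-beta-lactamase reporter HepG2 cells; 16 h compound incubation, 37 C; LiveBLAzer FRET substrate 2 h at room temperature; fluorescence intensity.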

[8] = qHTS assay for small molecule activators of the nuclear factor-kappa B (NF-kB) signaling pathway (AID 651749; active = well fitted activation curve with a large enough effect in the signal ratio; the % refers to the signal ratio; also: % of control where 0% means no effect); settings: NF-kB-bla ME-180 cells, beta-lactamase FRET ratio, 16 h; active compounds read high
Procedure, shortened: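 In this qHTS format, compounds acting as activators increase NF-kB-driven beta-lactamase in ME-180 cells, measured as disrupted FRET after 16 hr exposure at 37C and 5% CO2.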

[9] = target: Nuclear receptor ROR-gamma (Homo sapiens) (UniProt P51449); assay: qHTS assay for small molecule antagonists of the retinoid-related orphan receptor gamma (ROR-gamma) signaling pathway (AID 651802); settings: ROR-gamma antagonist cell reporter assay; series mostly up to 92.2 µM; also: nearly all actives have a fitted effect of over 60% in size; also: potency is read from the fitted curve at half-maximal effect
Procedure, shortened: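 Steps: cells dispensed; compound or DMSO transferred by pin tool; doxycycline added to induce the ROR response element-driven luciferase; plates held 16hr at 37C; ONE-Glo added and luminescence measured.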

[10] = qHTS assay for small molecule antagonists of the retinoid-related orphan receptor gamma (ROR-gamma) signaling pathway - cell viability counter screen (AID 720652; active = well fitted curve in the direction sought with a large enough effect in the repeat runs; an effect the other way counts as inactive or inconclusive;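 also: CHO reporter cells with doxycycline-induced ROR-gamma expression; compound exposure lasted 16 hr before ATP read; % is scaled to controls: 0 for no effect and ±100 for the full control effect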); settings: RORgamma reporter cell line viability counter screen; series mostly up to 92.2 µM
Procedure, shortened: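 Steps: seed CHO cells bearing TET-inducible ROR and ROR response element-luciferase; rest 5 hr at 37 C; add compound, then doxycycline; incubate 16 hr; add CellTiter-Glo and read luminescence as ATP-based viability.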

[11] = qHTS assay for small molecule activators of the human pregnane X receptor (PXR) signaling pathway (AID 720659; call rule not given here; also: 0% is about no effect); settings: DPX-2 HepG2 CYP3A4-luciferase, 24 h; series mostly up to 92.3 µM
[12] = Cellular Toxicity (caspase-3) Jurkat (AID 655); settings: Jurkat caspase-3 activation, luminescence; caspase-3 activation: at 92.2 µM (top of the series), DMSO = 0%, tamoxifen = 100%;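 also: cells exposed to compound for 16 h at 37 °C before reading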
Procedure, shortened: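 Jurkat cells (5000/well) in complete medium exposed 16 h at 37 C; caspase-3/7 activity read by Caspase-Glo luminescence after 20 min at room temperature. Normalized to DMSO and 100 uM tamoxifen; AC50 from Hill fits.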

[13] = target: Vitamin D3 receptor (Homo sapiens) (UniProt P11473); assay: qHTS assay for small molecule agonists of vitamin D receptor signaling (AID 588543; calls by dose curve;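 also: 0% = DMSO basal and 100% = reference agonist control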); settings: HEK293T VDR-UAS-bla, beta-lactamase ratio, 16 h; series mostly up to 76.8 µM
Procedure, shortened: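 VDR-UAS-bla HEK293T cells, 2000/well, 2% charcoal-stripped FBS; compound titration 16 h at 37 C; CCF4 beta-lactamase ratio read. Normalized to 50 nM 1-alpha,25-dihydroxyvitamin D3 (100%) and DMSO; Hill fit gives EC50, efficacy.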

[14] = qHTS assay for small molecule activators of the p53 signaling pathway (AID 651743; active = well fitted activation curve with a large enough effect in the signal ratio, not every such curve was filed as active; the % refers to the signal ratio; also: potency is read from the fitted curve at half-maximal effect; as to activation: % of control where 0% means no effect); settings: HCT-116 p53RE-bla, beta-lactamase FRET ratio, 16 h; activation: active compounds read high
Procedure, shortened: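 Following 16 hours of compound exposure at 37 C, HCT-116 cells bearing the p53RE-bla reporter were loaded with LiveBLAzer B/G FRET substrate for 2 hours at room temperature and fluorescence intensity was recorded.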

[15] = Cell Viability - LYMP1-002 - Assay at 16 hr (AID 948); settings: LYMP1-002 lymphoblastoid cell viability; series mostly up to 92.2 µM; also: potency is read from the fitted curve at half-maximal effect
Procedure, shortened: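 LYMP1-002 human lymphoblastoid cells, 2500/well, were treated with compounds for 16 hr at 37 C in complete medium. Viability was read as intracellular ATP by CellTiter-Glo luminescence, and AC50 was derived from a Hill fit to concentration-response data.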

[16] = target: Voltage-gated inwardly rectifying potassium channel KCNH2 (Homo sapiens) (UniProt Q12809); assay: qHTS Assay for Small Molecule Inhibitors of the Human hERG Channel Activity (AID 588834); settings: U2OS BacMam hERG, FluxOR thallium flux fluorescence; series mostly up to 92.2 µM;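 also: lower thallium flux fluorescence means stronger hERG block; nearly all actives have a fitted effect of over 50% in size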; also: potency is read from the fitted curve at half-maximal effect
Procedure, shortened: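 Thallium serves as surrogate for K+ influx through BacMam-delivered hERG in U2OS cells. Compounds are added for about 10 minutes after dye loading; stimulation buffer then starts flux, monitored kinetically on FDSS.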

[17] = target: Tumor necrosis factor (Homo sapiens) (UniProt P01375); assay: qHTS assay to identify small molecules that stimulate Tumor Necrosis Factor-alpha (TNF-alpha) secretion (AID 651757; active = well fitted curve in the direction sought with a large enough effect in the signal ratio; the % refers to the signal ratio; also: 0% is about no effect); settings: Human cells, HTRF 665/615 ratio; series mostly up to 92.2 µM
Procedure, shortened: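 Human monocytic THP-1 cells are plated, treated with compound and held at 37 C for 17 hrs. Labeled anti-TNF-alpha antibody mixture is then added; after 3 hr at room temperature, TR-FRET signal reports secreted TNF-alpha.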

[18] = Cell Viability - Hek293 (AID 427;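 active = compounds whose dose-response curve shows a full or clear partial loss of cell viability, called from curve shape rather than a numeric limit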;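 also: potency is read from the fitted curve at half-maximal effect; cells exposed to compound for 40 hours at 37 °C before reading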); settings: qHTS
Procedure, shortened: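 Luminescent ATP read-out (CellTiter-Glo, 20 min RT) after 40 hr compound exposure at 37 °C in complete medium. Signal normalized to DMSO (basal) and 100 uM tamoxifen (100% inhibition); concentration-response fitted with the standard Hill equation to give AC50.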

[19] = Cell Viability - LYMP1-002 - Assay at 24 hr (AID 993); settings: LYMP1-002 lymphoblastoid cells viability; series mostly up to 92.2 µM; also: % is scaled to controls: 0 for no effect and ±100 for the full control effect
Procedure, shortened: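 Acute toxicity is measured as concentration-dependent loss of cellular ATP in a human lymphoblastoid line (Coriell LYMP1-002) after 24 h treatment in complete medium. ATP is quantified by luciferase luminescence and AC50 derived by Hill modelling.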

[20] = target: Cytochrome P450 3A4 (Homo sapiens) (UniProt P08684); assay: qHTS Assay for Inhibitors and Substrates of Cytochrome P450 3A4 (AID 884); settings: recombinant CYP3A4, Luciferin-PPXE luminescence; series mostly up to 57.1 µM; also: nearly all actives have a fitted effect of over 50% in size; also: potency is read from the fitted curve at half-maximal effect
Procedure, shortened: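 Luminescent readout of luciferin produced by CYP3A4 (20 nM) dealkylation of Luciferin-PPXE, 25 uM (its KM). NADPH-driven reaction ran 60 min at RT after 10 min compound preincubation; data scaled to 57 uM ketoconazole as 100% inhibition.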

Chain of Vitamin D3 receptor (Homo sapiens) (P11473 whole entry, looked up): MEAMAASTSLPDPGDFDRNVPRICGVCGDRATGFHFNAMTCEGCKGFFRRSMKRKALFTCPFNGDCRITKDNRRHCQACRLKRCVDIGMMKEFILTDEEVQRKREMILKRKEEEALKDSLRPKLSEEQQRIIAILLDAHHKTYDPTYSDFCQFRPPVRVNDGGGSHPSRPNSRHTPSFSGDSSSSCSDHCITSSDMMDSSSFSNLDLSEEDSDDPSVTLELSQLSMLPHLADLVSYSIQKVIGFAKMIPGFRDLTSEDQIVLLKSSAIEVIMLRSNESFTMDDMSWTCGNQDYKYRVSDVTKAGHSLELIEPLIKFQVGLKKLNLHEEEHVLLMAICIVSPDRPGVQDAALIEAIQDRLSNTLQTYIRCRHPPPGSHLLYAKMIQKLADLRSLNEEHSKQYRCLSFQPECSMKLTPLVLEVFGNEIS
Chain of Cytochrome P450 3A4 (Homo sapiens) (P08684 whole entry, looked up): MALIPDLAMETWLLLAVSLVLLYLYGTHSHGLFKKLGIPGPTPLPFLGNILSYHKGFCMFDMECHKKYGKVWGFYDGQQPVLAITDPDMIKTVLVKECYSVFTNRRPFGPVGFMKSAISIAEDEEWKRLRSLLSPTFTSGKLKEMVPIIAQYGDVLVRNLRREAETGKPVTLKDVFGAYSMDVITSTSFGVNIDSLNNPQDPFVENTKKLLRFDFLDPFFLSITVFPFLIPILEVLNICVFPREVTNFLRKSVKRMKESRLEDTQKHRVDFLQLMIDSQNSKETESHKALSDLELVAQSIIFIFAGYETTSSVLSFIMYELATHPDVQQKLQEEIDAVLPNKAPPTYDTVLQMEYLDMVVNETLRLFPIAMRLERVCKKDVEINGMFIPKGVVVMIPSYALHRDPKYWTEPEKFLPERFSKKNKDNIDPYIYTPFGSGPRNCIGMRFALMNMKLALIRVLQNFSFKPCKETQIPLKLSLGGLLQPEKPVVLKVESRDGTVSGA
Chain of Estrogen receptor (Homo sapiens) (P03372 whole entry, looked up): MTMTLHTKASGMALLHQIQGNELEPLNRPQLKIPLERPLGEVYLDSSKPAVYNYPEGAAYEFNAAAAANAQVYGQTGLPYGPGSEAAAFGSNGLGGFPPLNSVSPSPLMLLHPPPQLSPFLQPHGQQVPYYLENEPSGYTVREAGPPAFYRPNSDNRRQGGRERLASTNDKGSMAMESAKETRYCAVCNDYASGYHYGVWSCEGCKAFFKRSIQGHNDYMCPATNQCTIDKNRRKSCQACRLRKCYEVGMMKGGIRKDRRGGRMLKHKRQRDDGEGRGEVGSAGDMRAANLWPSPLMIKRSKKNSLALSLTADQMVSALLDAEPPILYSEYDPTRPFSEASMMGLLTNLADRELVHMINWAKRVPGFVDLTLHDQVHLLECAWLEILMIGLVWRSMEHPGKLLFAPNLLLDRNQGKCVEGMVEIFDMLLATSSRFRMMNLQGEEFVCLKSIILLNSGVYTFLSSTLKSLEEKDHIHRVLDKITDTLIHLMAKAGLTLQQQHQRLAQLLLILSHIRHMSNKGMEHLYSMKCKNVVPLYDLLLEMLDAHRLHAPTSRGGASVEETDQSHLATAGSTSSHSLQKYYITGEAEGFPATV
Chain of Tumor necrosis factor (Homo sapiens) (P01375 whole entry, looked up): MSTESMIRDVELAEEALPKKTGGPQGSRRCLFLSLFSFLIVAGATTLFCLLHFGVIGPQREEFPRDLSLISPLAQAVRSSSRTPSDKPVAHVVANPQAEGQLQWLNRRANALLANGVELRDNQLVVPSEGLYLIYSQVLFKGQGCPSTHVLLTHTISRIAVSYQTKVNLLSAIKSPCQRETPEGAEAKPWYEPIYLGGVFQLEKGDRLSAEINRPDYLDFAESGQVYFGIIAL
Chain of Nuclear receptor ROR-gamma (Homo sapiens) (P51449 whole entry, looked up): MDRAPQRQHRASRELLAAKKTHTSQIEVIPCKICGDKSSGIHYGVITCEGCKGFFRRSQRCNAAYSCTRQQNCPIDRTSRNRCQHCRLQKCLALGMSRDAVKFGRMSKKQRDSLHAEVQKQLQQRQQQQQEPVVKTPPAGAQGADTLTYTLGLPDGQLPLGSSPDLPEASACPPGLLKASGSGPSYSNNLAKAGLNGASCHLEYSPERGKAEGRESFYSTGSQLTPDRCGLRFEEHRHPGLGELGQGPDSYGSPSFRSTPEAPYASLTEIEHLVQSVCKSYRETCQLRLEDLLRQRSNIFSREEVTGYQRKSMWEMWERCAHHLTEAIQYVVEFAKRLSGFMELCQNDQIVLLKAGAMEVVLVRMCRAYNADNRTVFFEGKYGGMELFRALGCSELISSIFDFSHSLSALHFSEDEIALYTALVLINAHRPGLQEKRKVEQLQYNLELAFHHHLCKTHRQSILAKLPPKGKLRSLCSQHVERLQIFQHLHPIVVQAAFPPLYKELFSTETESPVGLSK
Chain of Voltage-gated inwardly rectifying potassium channel KCNH2 (Homo sapiens) (Q12809 whole entry, looked up): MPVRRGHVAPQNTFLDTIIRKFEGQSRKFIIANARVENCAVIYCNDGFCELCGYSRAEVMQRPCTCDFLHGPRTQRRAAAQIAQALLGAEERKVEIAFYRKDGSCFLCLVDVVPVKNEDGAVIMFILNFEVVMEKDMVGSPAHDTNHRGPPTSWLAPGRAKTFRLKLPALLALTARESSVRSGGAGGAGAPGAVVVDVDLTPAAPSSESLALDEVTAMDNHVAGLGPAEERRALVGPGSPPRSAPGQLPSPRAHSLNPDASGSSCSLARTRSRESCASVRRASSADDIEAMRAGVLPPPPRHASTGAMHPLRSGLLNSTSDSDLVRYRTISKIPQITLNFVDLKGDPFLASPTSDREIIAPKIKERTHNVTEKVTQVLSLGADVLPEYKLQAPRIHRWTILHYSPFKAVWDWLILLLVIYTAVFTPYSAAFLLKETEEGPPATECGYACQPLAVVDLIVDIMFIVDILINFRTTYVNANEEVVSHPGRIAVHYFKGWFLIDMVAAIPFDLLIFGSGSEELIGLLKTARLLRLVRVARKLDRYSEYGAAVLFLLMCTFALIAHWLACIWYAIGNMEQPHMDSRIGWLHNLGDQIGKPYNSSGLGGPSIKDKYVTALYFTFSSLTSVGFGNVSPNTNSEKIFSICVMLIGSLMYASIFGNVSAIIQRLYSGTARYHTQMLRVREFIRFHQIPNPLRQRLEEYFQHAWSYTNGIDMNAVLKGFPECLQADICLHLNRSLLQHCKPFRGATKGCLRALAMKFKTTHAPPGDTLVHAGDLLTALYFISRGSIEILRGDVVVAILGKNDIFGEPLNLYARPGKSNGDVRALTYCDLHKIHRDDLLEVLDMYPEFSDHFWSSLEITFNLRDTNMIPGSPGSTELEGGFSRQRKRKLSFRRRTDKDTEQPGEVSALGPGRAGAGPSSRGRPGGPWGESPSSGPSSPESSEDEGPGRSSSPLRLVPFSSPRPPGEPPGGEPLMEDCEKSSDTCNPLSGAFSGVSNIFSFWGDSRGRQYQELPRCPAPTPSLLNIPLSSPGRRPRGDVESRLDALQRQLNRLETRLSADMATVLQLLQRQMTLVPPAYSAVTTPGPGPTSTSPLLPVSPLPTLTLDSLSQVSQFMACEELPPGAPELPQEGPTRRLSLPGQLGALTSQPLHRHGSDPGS
Chain of Peroxisome proliferator-activated receptor gamma (Homo sapiens) (P37231 whole entry, looked up): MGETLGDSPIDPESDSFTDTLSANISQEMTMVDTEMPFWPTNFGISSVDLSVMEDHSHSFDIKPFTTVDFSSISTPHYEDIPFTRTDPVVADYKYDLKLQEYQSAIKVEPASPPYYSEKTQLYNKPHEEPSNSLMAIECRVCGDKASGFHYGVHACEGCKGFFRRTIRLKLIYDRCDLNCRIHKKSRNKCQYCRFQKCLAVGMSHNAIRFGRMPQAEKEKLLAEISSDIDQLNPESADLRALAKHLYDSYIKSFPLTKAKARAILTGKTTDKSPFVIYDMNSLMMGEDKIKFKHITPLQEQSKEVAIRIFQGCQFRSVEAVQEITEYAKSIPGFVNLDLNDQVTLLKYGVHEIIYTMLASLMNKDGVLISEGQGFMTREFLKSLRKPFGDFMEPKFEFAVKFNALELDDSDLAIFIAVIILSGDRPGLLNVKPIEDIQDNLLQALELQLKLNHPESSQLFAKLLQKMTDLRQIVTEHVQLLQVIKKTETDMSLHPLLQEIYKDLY

Oc1cc2c(cc1O)[C@H]1c3ccc(O)c(O)c3OC[C@@]1(O)C2
inactive: Potency [2] | caspase-3 activation [3] 0.207% | outcome [5] | outcome [6] | activation [8] -1.98% | Potency [10] | outcome [11]
active: Potency [1] 35.9 µM | Potency [4] 31.6 µM | Potency [7] 66.8 µM | Potency [9] 11.9 µM

Cc1c(C(=O)O)c(O)cc2c1C(=O)c1c(O)c([C@H]3O[C@H](CO)[C@@H](O)[C@H](O)[C@H]3O)c(O)c(O)c1C2=O
inactive: Potency [12] | Potency [2] | caspase-3 activation [3] -3.17% | outcome [5] | outcome [6] | Potency [13] | Potency [7] | activation [14] 0.0222% | outcome [11]
active: Potency [9] 26.6 µM

C=CC(=O)OCCCCCCOC(=O)C=C
active: Potency [1] 21.1 µM | Potency [15] 39.8 µM | Potency [4] 39.8 µM | Potency [7] 29.8 µM | Potency [14] 70.8 µM
inactive: Potency [12] | Potency [2] | outcome [5] | outcome [6] | Potency [13] | Potency [16] | activation [14] -3.66% | Potency [17] | outcome [11]

c1ccc(Nc2cccc3ccccc23)cc1
inactive: Potency [18] > 92 µM | Potency [12] | Potency [2] | caspase-3 activation [3] 4.83% | Potency [4] | activation [14] -1.55% and -1.95% | Potency [17] | Potency [9]

Oc1cc(Cl)cc(Cl)c1Cl
inactive: Potency [12] | caspase-3 activation [3] -0.269% | Potency [15] | Potency [4] | Potency [19] | outcome [5] | Potency [13] | Potency [16] | Potency [10] | outcome [11]

Nc1ccc(N)c(Cl)c1
inactive: Potency [2] | caspase-3 activation [3] 4.53% | Potency [15] | Potency [19] | Potency [13] | Potency [16] | activation [14] 1.03% | Potency [9] | Potency [10] | outcome [11]
active: Potency [7] 23.7 µM

CC(=O)CC(=O)Nc1ccccc1
inactive: Potency [18] > 92 µM | Potency [12] | Potency [2] | caspase-3 activation [3] -0.00159% | Potency [20] | Potency [4] | Potency [19] | outcome [6] | Potency [13] | Potency [16] | Potency [7] | activation [8] -0.0343% and 0.349% | Potency [17] | Potency [10] | outcome [11]

CN(C)c1ccc(C(=N)c2ccc(N(C)C)cc2)cc1
active: Potency [16] 15.8 µM | Potency [9] 5.31 µM
inactive: Potency [2] | caspase-3 activation [3] 7.49% | outcome [5] | Potency [13] | activation [14] 11.1% | activation [8] 3.33%

O=[N+]([O-])c1cc(Cl)c(Cl)c(Cl)c1Cl
inactive: Potency [12] | caspase-3 activation [3] 2.6% | Potency [20] | Potency [4] | Potency [19] | Potency [13] | Potency [16] | activation [14] 0.035% | activation [8] -0.62% | Potency [17] | outcome [11]
active: Potency [7] 29.8 µM | Potency [9] 33.5 µM

NC(=O)Nc1nc2ccccc2[nH]1
inactive: Potency [18] > 92 µM | Potency [12] | Potency [20] | Potency [19] | outcome [5] | outcome [6] | Potency [13] | Potency [16] | Potency [7] | activation [14] -0.426% | activation [8] -0.124% | Potency [17] | Potency [9] | Potency [10]

O=Nc1ccc(Nc2ccccc2)cc1
active: Potency [1] 3.86 µM | Potency [18] 30.8 µM
inactive: Potency [2] | caspase-3 activation [3] -5.38% | Potency [16] | activation [8] -1.21% and -2.86%

CCCCC(CC)COP(=O)(OCC(CC)CCCC)OCC(CC)CCCC (centres undefined)
inactive: Potency [12] | Potency [2] | Potency [15] | Potency [4] | Potency [19] | outcome [6] | Potency [13] | Potency [16] | activation [14] -6.02% | activation [8] -0.649% | Potency [17] | Potency [9] | Potency [10] | outcome [11]

Cc1cc2nc(N)sc2cc1C
inactive: Potency [18] > 92 µM | caspase-3 activation [3] -7.89% | Potency [4] | Potency [19] | outcome [6] | Potency [13] | Potency [16] | activation [14] -2.08% | activation [8] -0.263% | Potency [17] | Potency [9] | Potency [10]
active: Potency [20] 15.8 µM

O=[N+]([O-])c1cc(N(CCO)CCO)ccc1NCCO
inactive: Potency [12] | Potency [2] | Potency [20] | outcome [5] | Potency [13] | Potency [16] | Potency [7] | activation [14] -5.39% and -4.71% | activation [8] -0.608% and 1.27% | Potency [9] | Potency [10] | outcome [11]
